Test [1] is described as follows: qHTS assay to identify aromatase inhibitors - cell viability counter screen (AID 743084).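 Also: cells stimulated with testosterone during compound exposure; nearly all actives have a fitted effect of over 55% in size.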 Also: potency is read from the fitted curve at half-maximal effect.
The target of test [2] is Aryl hydrocarbon receptor (Homo sapiens) (UniProt P35869). Put plainly: qHTS assay to identify small molecule that activate the aryl hydrocarbon receptor (AhR) signaling pathway (AID 743085). Also: nearly all actives have a fitted effect of over 15% in size. Also: potency is read from the fitted curve at half-maximal effect.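 As to activation: HG2L7.5c1 human HepG2 liver cells with stably integrated DRE-driven firefly reporter; series mostly up to about 70 µM.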 In short, it runs like this: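 Stably transfected human liver carcinoma cells (HG2L7.5c1; 20 DRE-firefly luciferase) were incubated 5 h, dosed, and kept 24 h at 37C. Agonism was scored from increased luciferase luminescence.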

The nature of test [3]: qHTS assay to identify small molecule antagonists of the peroxisome proliferator-activated receptor gamma (PPARg) signaling pathway - cell viability counter screen (AID 743194). Also: nearly all actives have a fitted effect of over 55% in size. Also: potency is read from the fitted curve at half-maximal effect. In short, it runs like this:
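PPARg-UAS-bla HEK293H cells were plated, rested 5 h at 37 C, then treated with compounds plus rosiglitazone (50 nM final) for 17 h at 37 C; viability was then read by CellTiter-Glo luminescence after 30 min at room temperature.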

A short description of test [4]: qHTS assay for small molecule agonists of the antioxidant response element (ARE) signaling pathway (AID 743202; active = well fitted activation curve with a large enough effect in the signal ratio in the repeat runs, not every such curve was filed as active; the % refers to the signal ratio; also: potency is read from the fitted curve at half-maximal effect). In short, it runs like this: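 Following a 16 h, 37 C exposure of reporter HepG2 cells (ARE-driven beta-lactamase, 2,000 cells/well) to compounds, FRET substrate was applied for 2 h at room temperature and fluorescence intensity recorded.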
The target in test [5] is Peroxisome proliferator-activated receptor gamma (Homo sapiens) (UniProt P37231). Put plainly: qHTS assay to identify small molecule agonists of the peroxisome proliferator-activated receptor gamma (PPARg) signaling pathway (AID 743094; active = well fitted activation curve with a large enough effect in the signal ratio in the repeat runs, not every such curve was filed as active; the % refers to the signal ratio; also: potency is read from the fitted curve at half-maximal effect). In short, it runs like this:
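Fluorescence-based beta-lactamase readout in HEK293H PPARg UAS-bla cells after 17 h compound exposure (37C) and 1 h B/G FRET substrate incubation at room temperature.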

Test [6] shares this target. Put plainly: qHTS assay to identify small molecule antagonists of the peroxisome proliferator-activated receptor gamma (PPARg) signaling pathway (AID 743191; calls by dose curve; also: series mostly up to about 63 µM; nearly all actives have a fitted effect of over 30% in size). In short, it runs like this:
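GeneBLAzer PPARg UAS-bla HEK293H cells carrying a UAS-driven beta-lactamase reporter were plated at 3000 cells/well, preincubated 5 h at 37C, then given compound for 17 h at 37C; LiveBLAzer B/G FRET substrate was read after 1 h at room temperature.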

Test [7] is described as follows: qHTS assay for small molecule agonists of the antioxidant response element (ARE) signaling pathway - cell viability counter screen (AID 743203; calls by dose curve; also: nearly all actives have a fitted effect of over 55% in size; also: potency is read from the fitted curve at half-maximal effect). In short, it runs like this: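 Parallel cytotoxicity read-out for the ARE-bla screen: HepG2 reporter cells, 16 hrs with compounds, then CellTiter-Glo luminescence.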
The nature of test [8]: qHTS assay for small molecule activators of the heat shock response signaling pathway - cell viability counter screen (AID 743209). Also: nearly all actives have a fitted effect of over 50% in size. Also: potency is read from the fitted curve at half-maximal effect. In short, it runs like this: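 To flag cytotoxic compounds, HSE-bla HeLa cells plated at 1500 cells/well were dosed for 5 h at 37 C, followed by the reporter FRET read and then CellTiter-Glo, with luminescence recorded 30 min after reagent addition.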

A short description of test [9]: qHTS assay for small molecule activators of the heat shock response signaling pathway (AID 743210; active = well fitted activation curve with a large enough effect in the signal ratio in the repeat runs, with a control signal flat, not every such curve was filed as active; the % refers to the signal ratio; also: series mostly up to about 63 µM). In short, it runs like this: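 Heat shock element–beta-lactamase HeLa reporter cells; qHTS with compounds for 5 h at 37 C; detection by FRET substrate fluorescence after 2.5 h at RT.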

Results filed as inconclusive are left out. The source made the active and inactive calls. Unless noted, calls follow the shape of the dose curve; as a rule, active = well fitted curve in the direction sought with a large enough effect in the repeat runs; inconclusive = weak or mixed curves; inactive = no such curve, though single readings can be large; an effect the other way counts as inactive or inconclusive.

Sequence of Peroxisome proliferator-activated receptor gamma (Homo sapiens) (P37231 whole entry, looked up): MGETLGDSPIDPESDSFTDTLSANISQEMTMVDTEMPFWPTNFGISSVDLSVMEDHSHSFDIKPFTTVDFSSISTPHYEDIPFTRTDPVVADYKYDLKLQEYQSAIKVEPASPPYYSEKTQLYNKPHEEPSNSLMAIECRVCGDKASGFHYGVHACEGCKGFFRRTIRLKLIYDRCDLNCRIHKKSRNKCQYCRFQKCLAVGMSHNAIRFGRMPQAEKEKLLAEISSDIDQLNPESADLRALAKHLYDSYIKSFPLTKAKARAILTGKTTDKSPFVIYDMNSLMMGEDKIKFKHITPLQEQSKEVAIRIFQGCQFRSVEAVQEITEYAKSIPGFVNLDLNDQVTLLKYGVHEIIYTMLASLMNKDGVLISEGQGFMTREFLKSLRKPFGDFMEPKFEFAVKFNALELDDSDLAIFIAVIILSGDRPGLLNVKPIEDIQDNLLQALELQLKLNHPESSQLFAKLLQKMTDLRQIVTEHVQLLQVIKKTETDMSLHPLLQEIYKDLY
Sequence of Aryl hydrocarbon receptor (Homo sapiens) (P35869 whole entry, looked up): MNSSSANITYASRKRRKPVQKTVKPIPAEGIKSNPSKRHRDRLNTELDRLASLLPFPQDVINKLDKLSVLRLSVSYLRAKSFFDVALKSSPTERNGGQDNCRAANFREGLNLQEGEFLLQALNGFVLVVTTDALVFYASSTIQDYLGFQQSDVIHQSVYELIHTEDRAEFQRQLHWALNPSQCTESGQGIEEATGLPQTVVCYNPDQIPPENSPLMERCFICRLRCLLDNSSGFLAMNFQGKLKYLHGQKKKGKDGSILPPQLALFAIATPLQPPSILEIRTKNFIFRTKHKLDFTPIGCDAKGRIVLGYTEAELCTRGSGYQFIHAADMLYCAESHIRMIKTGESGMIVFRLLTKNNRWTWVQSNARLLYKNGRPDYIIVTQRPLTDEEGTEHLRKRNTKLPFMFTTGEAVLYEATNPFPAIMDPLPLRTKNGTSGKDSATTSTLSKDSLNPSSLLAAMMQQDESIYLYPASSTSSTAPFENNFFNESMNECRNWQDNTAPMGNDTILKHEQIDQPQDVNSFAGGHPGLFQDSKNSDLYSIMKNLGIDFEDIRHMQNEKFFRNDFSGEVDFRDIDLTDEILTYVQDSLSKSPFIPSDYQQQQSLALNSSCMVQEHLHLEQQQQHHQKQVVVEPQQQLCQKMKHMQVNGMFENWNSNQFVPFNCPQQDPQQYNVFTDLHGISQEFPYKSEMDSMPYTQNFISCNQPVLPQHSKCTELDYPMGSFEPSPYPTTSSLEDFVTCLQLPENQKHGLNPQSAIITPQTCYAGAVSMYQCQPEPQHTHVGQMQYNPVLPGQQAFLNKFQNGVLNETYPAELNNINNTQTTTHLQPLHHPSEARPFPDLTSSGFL

Regarding `CC(C)=CCOc1ccc(/C=C/C(=O)c2ccc(OCC=C(C)C)cc2OCC(=O)O)cc1`, the Potency entry in [1] and in test [2] was “inactive” each time. Further, the Potency in [3] is 29.8 µM (active); in [4], 3.35 µM (active).

With `CCC(N)(CO)CO`, the Potency result in [1], in test [2], in test [5], in test [6], in test [3] and in [7] was “inactive” in each case. Moreover, the Potency entry in [8] and in test [9] was “inactive” each time.

`CSc1ccc(/C=C2/C(C)=C(CC(=O)O)c3cc(F)ccc32)cc1`: the Potency entry in test [1], in test [3] and in test [7] was “inactive” in each case. In addition, in test [2], the Potency was 9.44 µM (active).

Consider `CCCC(C)c1ccccc1O` (stereo unspecified), for which the Potency result in [1], in test [2], in test [5], in [6], in [3] and in test [4] was “inactive” in each case. For the same compound, the Potency result in test [7], in [8] and in test [9] was “inactive” each time.

For the compound `O=C(OCC1CO1)C1CCCCC1C(=O)OCC1CO1` (stereo unspecified), the Potency in [1] and in test [4] was 48.6 µM (active) throughout. In addition, the Potency result in test [2], in test [5], in test [3], in test [7], in test [8] and in [9] was “inactive” throughout.

Turning to `[O-][n+]1ccccc1SSc1cccc[n+]1[O-]`, the figures for the Potency in test [1], in test [5] and in test [4] were 0.188 µM (active), 0.674 µM (active) and 3.66 µM (active), respectively. The Potency entry in test [2] is “inactive”.

`CC1=NC(C)OC1C` (stereo unspecified): the Potency result in test [1], in [2], in test [3], in test [7], in [8] and in [9] was “inactive” throughout. Besides, the Potency in [4] was 30.6 µM (active).

As to `CCCCc1oc2ccc(NS(C)(=O)=O)cc2c1C(=O)c1ccc(OCCCN(CCCC)CCCC)cc1`, the Potency was 29.8 µM (active) in test [1], 29.8 µM (active) in test [3], 26.6 µM (active) in test [7] and 29.8 µM (active) in test [8]. Besides, the Potency result in test [2] was “inactive”.

On to `Cc1cc(O)c(Cl)c(C)c1Cl`, for which the Potency in test [1] is 61.1 µM (active); in [7], 30.6 µM (active). In addition, the Potency result in [2] and in test [5] was “inactive” in each case.

For `Oc1cccc2cc3cccc(O)c3c(O)c12`, the Potency result in test [1], in test [2], in test [5], in test [3] and in test [7] was “inactive” in each case.

Consider `c1ccc(CSCc2ccccc2)cc1`, for which the Potency entry in test [1], in test [2], in [5], in test [6], in test [7] and in test [8] was “inactive” each time. The Potency entry in test [9] was “inactive”.

As to `O=C(c1ccc(O)cc1O)c1ccc(O)cc1O`, the Potency result in [1], in [5], in [7] and in test [8] was “inactive” throughout. In addition, the Potency in test [2] was 21.7 µM (active).

As for `CN(C)c1ccc(C2(c3ccc(N(C)C)cc3)OC(=O)c3cc(N(C)C)ccc32)cc1`, the Potency entry in [1], in test [2], in test [3], in test [7] and in test [8] was “inactive” in each case.

Turning to `C[n+]1cc2c3c(ccc2c2ccc4cc5c(cc4c21)OCO5)OCO3`, the Potency in test [1] is 21.1 µM (active); in [2] it was 6.68 µM (active); in test [3], 1.3 µM (active); in [7], 0.92 µM (active).

As to `CCC(C)(C)C1CCCCC1OC(C)=O` (stereo unspecified), the Potency entry in [1], in [2], in [5], in test [6], in [3] and in [7] was “inactive” throughout.

Consider `CNCc1cc(F)ccc1Oc1ccc(Cl)c(Cl)c1`, for which the Potency result in test [1], in [2], in test [5], in test [6], in test [3] and in test [9] was “inactive” each time. Besides, the Potency in [7] is 61.1 µM (active).

Take `CCCCC(CC)CN=C(N)NC(N)=NCCCCCCN=C(N)NC(N)=NCC(CC)CCCC` (stereo unspecified): the Potency in [1] is 26.6 µM (active); in test [3], 11.9 µM (active); in test [7], 9.44 µM (active); in test [8], 23.7 µM (active). Moreover, the Potency result in test [2] is “inactive”.

For `CCCCCCCCCCCCCCCC[N+](C)(C)CCN(Cc1ccc(OC)cc1)c1ncccn1`, the Potency entry in [1], in test [2] and in [5] was “inactive” throughout. Moreover, the Potency in test [3] was 26.6 µM (active).

For the compound `O=C1C=CC(=O)N1`, the Potency in test [1] is 9.95 µM (active); in test [3], 25.2 µM (active); in test [7], 62.8 µM (active); in [8], 20 µM (active). In test [2], the Potency entry is “inactive”.

For the origin of these results see PubChem BioAssay (Tox21).
